# From PubChem BioAssay (NCATS)
# Results filed as inconclusive are left out. Values without a mark were called inactive. The source made the active and inactive calls. The call rests on the fitted dose curve; in most records, active means well fitted cell-killing curve with a large enough effect; inconclusive means small, poorly fitted or top-dose-only effect; inactive means flat fitted curve, though single readings scatter.
# Assay: Cellular viability qHTS for adrenocortical cancer (ACC) cell line NCI-H295R (AID 1963990); further: nearly all actives have a fitted effect of over 60% in size;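 on activity change, negative = viability loss: 0% = DMSO only wells and -100% = full killing with cytotoxic reference compound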
# Settings: CellTiter-Glo ATP luminescence, 48 h; series mostly up to 46.1 µM; activity change, negative = viability loss: at the top concentration
# Outline: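 Adrenocortical carcinoma cells, suspended at 300 000 cells/mL in serum-free DMEM plus ITS, rested overnight before pin transfer of compound. After two days' incubation, ATP-dependent luminescence was recorded and curve-fitted.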
# Potency means the concentration at half of the fitted maximal effect.
Compound,"activity change, negative = viability loss [%]",Potency
COCCOc1ccc(N2CCN(CCn3ncc4c3nc(N)n3nc(-c5ccco5)nc43)CC2)cc1,-12.6,–
O=C(NC[C@H](O)CN1CCc2ccccc2C1)c1ccnc(NC2CCC2)c1,-7.58,–
Cc1ccc(S(=O)(=O)Nc2cc(-c3ccc(C#N)s3)ccc2C)cc1,–,31.6 nM (active)
COc1ccc2nc3n[nH]c(C)c3c(NCCOCCO)c2c1,-20.9,–
COc1ccc(S(=O)(=O)Nc2nnc(CC(C)C)s2)cc1,-6.9,–
CCN(CC)CCOC(=O)c1ccc(N)cc1,7.14,–
CCN(c1cc(-c2ccc(CN3CCOCC3)cc2)cc(C(=O)NCc2c(C)cc(C)[nH]c2=O)c1C)C1CCOCC1,-6.4,–
Nc1ncccc1-c1nc2ccc(-c3ccccc3)nc2n1-c1ccc(C2(N)CCC2)cc1,–,3980 nM (active)
COc1ccc2nc(SCc3ncc(C)c(OC)c3C)[nH]c2c1,-29.8,–
C[C@@H]1O[C@@H](OC[C@H]2O[C@@H](Oc3c(-c4ccc(O)c(O)c4)oc4cc(O)cc(O)c4c3=O)[C@H](O)[C@@H](O)[C@@H]2O)[C@H](O)[C@H](O)[C@H]1O,1.81,–
COc1cc2c(cc1OC)C(=O)CC2,-13.3,–
CC(C)(C)NCC(O)COc1ccccc1OCC1CCCO1 (configuration not stated),3.51,–
